Bioassay records deposited in PubChem BioAssay by National Center for Advancing Translational Sciences (NCATS).
Six1-Eya2 blk: blocks human Six1 binding to Eya2. AlphaScreen GST-Six1/His-Eya2 binding, biochemical; stronger effect = lower value. activity change, % (concentration not given with the values). Q15475+O00167. 360,000 tested, 0.56% active
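GST-Six1 + His-Eya2 (5X stock: 250/500 nM); Tris pH 8.0, 300 mM NaCl, 0.05% BSA, 0.02% Tween 20; GSH donor/Ni acceptor beads; 1 h 37 °C dark; AlphaScreen readout.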
PI5P4K alpha inh: blocks human PI5P4K alpha kinase activity; P48426; PI5P4Kalpha enzyme, ADP-Glo luminescence, 60 min; stronger effect = lower value; max response, %; 330,000 tested, 1.2% active; active = max response of -50% or lower; inconclusive = between -30% and -50%; inactive = -30% or higher; note: value at the top dose of about 77 µM
Target sequence (P48426 whole entry, looked up): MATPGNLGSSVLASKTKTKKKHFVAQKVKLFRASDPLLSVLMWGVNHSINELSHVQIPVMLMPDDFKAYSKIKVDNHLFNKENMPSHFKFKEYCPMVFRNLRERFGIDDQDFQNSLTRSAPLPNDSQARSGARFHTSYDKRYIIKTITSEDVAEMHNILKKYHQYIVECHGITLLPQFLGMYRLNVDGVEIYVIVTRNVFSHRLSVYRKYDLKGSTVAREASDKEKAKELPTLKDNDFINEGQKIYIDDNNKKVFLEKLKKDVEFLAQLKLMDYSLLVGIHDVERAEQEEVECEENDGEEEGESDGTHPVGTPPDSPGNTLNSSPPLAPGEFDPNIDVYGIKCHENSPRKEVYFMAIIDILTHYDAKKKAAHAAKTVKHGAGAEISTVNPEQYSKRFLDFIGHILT
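Single end-point luminescence (ADP-Glo) quantified ADP from PI5P4Kalpha turnover; ATP 5 microM final, 1 h at RT, 0.1% CHAPS and 0.28 mM EGTA in HEPES pH 7.4.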
PI4K2A block: blocks human PI4K2A kinase activity. Q9BTU6. purified PI4K2A, ADP-Glo luminescence, 1 h; stronger effect = lower value. activity change, negative = inhibition, % at 76.9 µM. 420,000 tested, 0.13% active; in the data active = activity change below about -50%; inconclusive = mostly about -30% to -49%;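 note: -100% = wells without enzyme as full effect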
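Compounds are screened against recombinant PI4K2A using PI as substrate and ATP, the latter dispensed at 300 microM. Reactions run one hour at ambient temperature before ADP-Glo detection; full inhibition defined by wells lacking enzyme.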
CtBP-E1A blk: blocks the CtBP interaction with E1A. AlphaScreen GST-E1A/His-CtBP binding, 1536-well; stronger effect = lower value. activity change, % (no concentration beside the values). 340,000 tested, 0.49% active. AID 651724
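AlphaScreen with 125 nM GST-E1A and 125 nM His-CtBP (5X stocks) in Tris pH 8.0, 300 mM NaCl, BSA, Tween 20, TCEP. Compounds preincubated 2 h at 37 deg C, then glutathione donor/nickel acceptor beads added for 1 h at 37 deg C in dark.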
Akt phos inh: blocks phosphorylation of Akt. Neuro2A IGF-stimulated pAkt S473 HTRF, 20 min; stronger effect = lower value. activity change, % for hits at 50 µM. 360,000 tested, 0.32% active. AID 651550; in the data active = activity change below about -80%; inconclusive = mostly about -51% to -80%
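Neuro2A cells (4,500/well, DMEM with 0.5% FBS) were treated with compound at a single 50 µM final concentration, stimulated with 6 nM IGF for 20 min at 37 °C, and lysed. Phospho-Akt Ser473 was read by HTRF as 665/615 ratio ×10^4.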
An asterisk follows results filed as active; i = inactive; ? = inconclusive; . = no result given. Rows were chosen to be rich in hits. Some 1.8% of all compounds tested hit in one or more screens of this group. Cut-off read from the data, not from the text of the source, unless noted: active = activity change below about -65%; inconclusive = mostly about -30% to -63%; inactive = weaker than that. Unless noted, % is set by controls: 0 for no effect and ±100 for the full control effect.

SMILES	Six1-Eya2 blk	PI5P4K alpha inh	PI4K2A block	CtBP-E1A blk	Akt phos inh
Cc1ccc(OCC(=O)N/N=C/C=C/c2ccco2)cc1	-16.5	-63.8*	-19.7	-1.3	i
O=C(CSc1nnc(SCc2ccccc2)s1)N/N=C/C=C\c1ccco1	-20.4	-81.9*	-21.6	0.3	i
O=C(NCCCO)c1ccc2nc(-c3ccco3)c(-c3ccco3)nc2c1	?	-24.9	-5.2	-15.8	i
Cn1ccnc1	.	.	-3.8	.	.
CSc1ccc(S(=O)(=O)N2CC(=O)Nc3ccccc32)cc1	3.4	3.4	1.1	-10.6	i
Cc1ccc(/C=C/C(=O)Nc2ccc(S(N)(=O)=O)cc2)o1	-4.1	-54.4*	-3.8	.	i
COc1cc(/C=C/C(=O)NCc2ccccn2)cc(OC)c1OC	-1.2	3.1	-3.5	1.3	i
COc1ccc(C(O)P(=O)(O)CCc2ccccc2)cc1 (configuration not stated)	-2.0	-2.8	2.4	1.4	-109.2%*
Cc1csc2nc(CNC(=O)c3ccco3)cn12	2.1	-3.7	5.5	-2.3	i
Cc1ccc(O)c(NC(=O)C2CC(c3c(F)cccc3Cl)=NO2)c1 (configuration not stated)	-6.3	-3.4	3.6	0.7	.
COc1ccccc1-c1coc2c(CN3CCC(C)CC3)c(O)ccc2c1=O	1.4	-0.5	2.2	-20.0	i
O=C(O)/C=C\c1cccc(-n2nnnc2SCc2ccccc2F)c1	21.4	-83.4*	-7.5	3.7	i
Cc1ccc(-c2cc(C(=O)NCCCN3CCOCC3)c3ccccc3n2)cc1	-17.4	-5.4	1.8	-13.4	i
CCCC(=O)NC(c1ccc2c(c1)OCO2)c1cc(Cl)c2cccnc2c1O (configuration not stated)	-76.9*	-18.1	-1.7	-77.6*	i
C/C(=N/NC(=O)c1ccncc1)c1cc2ccc(O)cc2oc1=O	-84.6*	-27.9	4.5	-5.1	i
COc1cc2[nH]c(=S)nc(NCCc3ccc(S(N)(=O)=O)cc3)c2cc1OC	-89.5*	-0.6	0.9	-90.2*	i
COC1=C(N)C(=O)c2nc(C)ccc2C1=O	-10.7	-4.3	-3.9	-8.5	i
COc1ccc(OC)c2c1C(=O)c1ccccc1C2=O	?	-0.1	-0.7	?	i
Cc1nc(CSc2ccc(Cl)cc2)cc(N2CCOCC2)n1	4.4	5.4	-3.0	-1.6	i
CN1CCCC(C)(C(=O)Nc2ccc(-n3cccc3)cc2)C1 (configuration not stated)	-12.5	-1.0	5.6	-9.7	i
Oc1ccccc1/C=N/NC(=S)NC1CC2CCC1C2 (configuration not stated)	-85.0*	7.7	0.3	-84.4*	i
S=c1sscc1-c1ccccc1	-70.1*	6.8	0.2	-80.7*	i
Oc1c(Cl)cc(Cl)cc1C=Nc1ccc(Br)cc1	-0.1	-54.6*	-3.8	5.6	i
N#Cc1c(-c2ccncc2)c2c([nH]c1=S)CCCC2	2.4	-59.6*	-12.6	4.8	i
Cc1cccc(C(=O)N/N=C/c2ccccn2)c1	-28.6	3.6	-7.1	6.4	i
SMILES	Six1-Eya2 blk	PI5P4K alpha inh	PI4K2A block	CtBP-E1A blk	Akt phos inh
COc1ccc(C(=O)N/N=C/c2c(CO)cnc(C)c2O)cc1	?	-11.7	5.9	.	i
O=C(/C=C/c1ccco1)Nc1cccc2cccnc12	?	-82.2*	?	-14.5	i
CCN(CC)c1ccc2nc3ccc(N)cc3[n+](-c3ccccc3)c2c1	-77.7*	?	?	-84.3*	i
CCN(CC)C(=O)CSc1nc(O)c(Cc2ccccc2)c(=O)n1-c1ccccc1C	2.5	-0.7	0.2	3.5	i
CC(=NNC(=S)N1CCN(c2ccccn2)CC1)c1ccccn1	?	-16.1	-3.4	?	i
Cc1ccc(S(=O)(=O)Nc2cccnc2Oc2ccc(Cl)cc2)cc1	6.0	2.5	-1.0	8.2	i
COC(=O)c1ccc(CSc2nc3sc(C(=O)O)c(C)c3c(=O)[nH]2)cc1	0.6	-24.4	-0.5	-0.8	i
COc1cc(/C=N/Nc2nc(=O)[nH]nc2C)cc([N+](=O)[O-])c1O	?	-51.6*	-5.9	.	i
O=C1CC[C@H](O)CCN1CCSc1ccc(Br)cc1	1.5	9.0	0.6	1.1	i
O=C(CCN1C(=O)/C(=C/c2cccs2)SC1=S)Nc1ccc(C(=O)O)c(O)c1	?	-58.0*	-4.7	.	.
COc1ccc(CCNc2nc(=S)[nH]c3cc(OC)c(OC)cc23)cc1OC	-88.0*	-5.5	1.2	.	i
Cc1ccc(-c2cc(C(=O)NN3CCOCC3)c3cc(Br)ccc3n2)o1	8.1	-28.9	-0.8	3.1	i
CCOC(=O)[C@]12CCC=C1N(Cc1ccccc1)C(=O)[C@H](CC(=O)NCC13CC4CC(CC(C4)C1)C3)C2	-9.8	11.5	0.5	-2.2	i
C[C@@H]1C(=O)O[C@H]2C[C@@]34[C@H]5C[C@@H](C(C)(C)C)[C@]36[C@@H](OC(=O)[C@@H]6O)O[C@@]4(C(=O)O5)[C@]21O	0.4	6.1	-2.0	12.4	i
CCCOc1ccc(C2C3=C(Nc4nc(N)[nH]c(=O)c42)c2ccccc2C3=O)cc1 (configuration not stated)	?	?	-1.1	.	i
CCOC(=O)C1=C(O)/C(=C\c2ccc(CNS(=O)(=O)c3ccc(Br)cc3)o2)N=C1C	-29.0	-57.8*	-11.9	-10.3	i
COc1cc2c(cc1[N+](=O)[O-])-c1ccc([N+](=O)[O-])cc1C2=NNC(N)=S	-72.5*	-58.6*	0.2	?	i
NC(=S)N/N=C/c1ncc(C(F)(F)F)cc1Cl	-84.8*	0.9	4.3	-85.0*	i
O=[N+]([O-])c1cnc(Sc2ccncn2)c([N+](=O)[O-])c1	?	-74.3*	-8.4	2.1	i
Nc1nc2ncc(C(=O)c3cc(F)ccc3O)cc2s1	-11.9	-24.8	2.5	-8.4	i
COc1ccc2oc3cc(NCCN(C)C)ccc3c(=O)c2c1	-70.3*	-2.7	-19.6	-74.6*	.
Nn1c(SCC(=O)Nc2ccc(S(=O)(=O)N3CCCC3)cc2)nnc1C(F)(F)F	-12.9	0.1	-8.4	-11.0	-107.4%*
N/C(=N\OC(=O)c1cccc(F)c1)c1ccccn1	-4.1	2.2	-7.3	.	i
CCC(=O)NC(c1ccc(C)cc1)c1cc(Cl)c2cccnc2c1O (configuration not stated)	.	.	-1.9	.	.
N#CC1=C(N)Oc2n[nH]c(-c3cccs3)c2C1C1C=CCCC1 (configuration not stated)	2.0	-52.1*	-0.7	-2.7	i
Brc1ccc(-c2nn3c(-c4ccccn4)nnc3s2)o1	-76.9*	.	-1.5	-78.2*	i
O=C(N/N=C/c1ccco1)c1ccn[nH]1	-2.9	-7.8	-76.0*	5.1	i
